Screens: PubChem, ICCB-Longwood Screening Facility, Harvard Medical School
This excerpt belongs to a sample that is enriched for hits.
Ba CapD inh = inhibitors of Bacillus anthracis CapD enzyme; purified CapD enzyme, fluorescence intensity read-out; hits give low values; z-score (test concentration not listed); AID 492967; 140,000 compounds, 0.23% hits; in the data active means z-score mostly below about -2.9, no sharp cut-off; inactive means mostly above about -1.9
* hit, by the source's call.

SMILES	Ba CapD inh
COc1cc(C2C(C#N)=C(N)Oc3n[nH]c(-c4cccc([N+](=O)[O-])c4)c32)cc(OC)c1OC(=O)N1CCOCC1 (centres undefined)	0.815
COC(=O)C1C(=O)C2=C(CC1C)Nc1ccccc1NC2c1c[nH]c2ccccc12 (centres undefined)	-2.55
COC(=O)C1C(=O)C2=C(CC1C)Nc1ccccc1NC2c1ccccc1C (centres undefined)	-4.02*
COc1ccc(/C=C/C(=O)C2(O)CCCCC2)cc1	-0.88
CCCc1nc2ccccc2c2c1C(=O)N(Cc1ccccc1OCC)C2=O	0.425
O=C(NC1CCCCC1)c1cc(-c2ccco2)on1	-4*
CN(C)/C=C/C=C1\CCc2ccccc2C1=O	-0.79
O=C(Nc1ccc([N+](=O)[O-])cc1)c1ccccc1O	-0.78
N#C/C(=C\C=C\c1ccco1)c1nc(-c2ccccc2)cs1	-4.27*
O=C(ON1C(=O)CCC1=O)c1ccc(Cl)cc1Cl	-3.96*
O=C(O)CSc1ncccc1[N+](=O)[O-]	-0.92
COc1ccc(-c2cc(C(F)(F)F)nc(SCC(=O)Nc3cn(C)nc3C)n2)cc1OC	-1.54
O=C1NCC(O)=C1/C=N/Nc1ccccc1	-4.44*
COc1ccc(/C=C2\SC(=S)N(C(CC(=O)O)C(=O)O)C2=O)cc1 (centres undefined)	-3.03
O=C1C=CC(=O)C(c2ccc(C(=O)O)cc2)=C1	-7.98*
O=C(c1cc(-c2ccco2)on1)N(C1CCCCC1)C1CCCCC1	9.57
COc1cc(CNc2ccc(C)cc2)ccc1O	0.255
O=C(/C=C/c1ccccc1)Nc1nccs1	0
CC1(C)OC(=O)C(=Cc2ccc(-c3ccccc3)o2)C(=O)O1	0.36
O=C(Oc1cc2oc3ccccc3[nH]c2c2c(=O)c3ccccc3c(=O)c12)c1ccccc1	0.54
COc1cc(C=C2C(=O)NC(=O)NC2=O)ccc1OCc1ccc(C(=O)O)cc1	0.84
O=C1NCC(=Nc2ccccc2)C(=O)N1	0.245
CCOC(=O)C1=C(N)n2c(s/c(=C\c3ccco3)c2=O)=C(C#N)C1c1ccco1 (centres undefined)	5.87
COc1ccc(-n2nc(C(=O)N3CCCC3)c3c4ccccc4n(C)c3c2=O)cc1	1.67
COc1ccc(C2=Nc3ccccc3NC(c3ccc([N+](=O)[O-])cc3)C2)cc1 (centres undefined)	0.585
SMILES	Ba CapD inh
CSC(SC)=C(C#N)C(=O)c1cccc(C(F)(F)F)c1	-1.45
COC(CN)c1ccc2c(c1)OCCO2 (centres undefined)	-0.505
CCCCc1ccc(NC(=O)Cn2c(C(C)O)nc3ccccc32)cc1 (centres undefined)	0.385
O=C(NC1CC1)c1ccc2c(c1)[nH]c(=S)n1c3ccccc3nc21	3.9
COc1ccc(S(=O)(=O)N2CC3c4ccccc4CCN3C2c2ccccc2)c2cccnc12 (centres undefined)	10.5
COc1cc(NS(=O)(=O)c2ccc(Cl)cc2)c(Cl)cc1Cl	-0.45
COc1ccc(N2CCN(S(=O)(=O)c3ccc(F)c(C(=O)Nc4cc(OC)ccc4OC)c3)CC2)cc1	0.52
COC(CN(C)C(=O)c1ccc2c(c1)NC(=O)c1ccccc1S2)OC	-6.03*
CCOC(=O)CC(=O)c1ccc([N+](=O)[O-])cc1	-0.145
CCC(Cc1ccccc1)NC(=O)c1ccc2c(c1)NC(=O)c1ccccc1S2 (centres undefined)	0.4
N#CCSc1nc2c(sc(=S)n2-c2ccccc2)c(=O)n1Cc1ccco1	-0.32
COC(=O)c1ccccc1NC(=O)c1cc(-c2ccco2)on1	0.515
COc1cc(/C=C2/SC(=S)N(CC(=O)O)C2=O)cc(OC)c1OC	-1.47
COc1ccc(N2C(=O)CCC(C(=O)N3CCCCC3)C2c2ccc(OC)c(OC)c2)cc1 (centres undefined)	-0.575
O=C(c1ccc2c(c1)OCO2)c1cc2ccc(O)cc2oc1=O	-3.87
CSC1=C(C#N)C(c2ccc(Cl)cc2)C(C(=O)OC(C)(C)C)=C(C)N1 (centres undefined)	4.46
Cc1onc(-c2ccccc2)c1-c1nc(CSc2nc3ccccc3[nH]2)no1	-0.23
Cc1nnc2sc3c(n2c1=O)C(=O)N(c1ccc(I)cc1)C3=O	0.09
Cc1ccc(C2(C)CC(C)(C)N(C(=O)CN3C(=O)c4ccccc4C3=O)c3ccc(C(c4ccccc4)(c4ccccc4)c4ccccc4)cc32)cc1 (centres undefined)	-0.24
S=c1[nH]nc(-c2ccccc2)n1/N=C/C=C/c1ccco1	-2.42
O=C(NC1CCCC1OCc1ccccc1)OCCc1ccccc1Cl (centres undefined)	0.185
C=CCN1C(=O)NC(=O)/C(=C/C=C/c2ccccc2)C1=O	-0.42
O=C1S/C(=C\c2ccco2)C(=O)N1c1ccccc1	-2.41*
CN1CCCCCC1=Nc1cccc(F)c1	0.42
CCOC(=O)c1coc2c(F)c(F)c(F)cc2c1=O	-11.5*
SMILES	Ba CapD inh
CC(C)(C)CC(=O)NC1CCCCCCC1	0.55
CC(C)SC1=NSC2=NC(=O)/C(=C\c3ccc(-c4cccc(C(=O)O)c4)o3)C(=N)N21	-13.2*
Cc1c(C(=O)NCc2ccccc2)sc2nc3n(c(=O)c12)CCCC3	-0.135
O=C(c1ccc(S(=O)(=O)NC2CCCc3ccccc32)s1)N1CCCC1 (centres undefined)	0.57
Cc1cc(=O)[nH]c(-c2cccc(Cl)c2)n1	-1.04
CCS(=O)(=O)c1ccc2oc(=O)[nH]c2c1	1.07
CCOc1[nH]n(-c2ccc(Cl)cc2)c(=O)c1C=NCc1ccc(Cl)cc1	-0.32
CCOc1nc(S(=O)(=O)c2ccc(C)cc2)c(Cl)s1	-0.155
CCc1nc(CN2CCN(c3ccc(F)cc3)CC2)c(C)[nH]1	-1.83*
O=C1CN(/N=C/c2ccc([N+](=O)[O-])o2)C(=O)N1	-0.945
N=C1/C(=C/c2ccco2)C(=O)N=C2SC=C(c3ccccc3)N12	-0.135
O=C(Nc1c(C(=O)N2CCOCC2)oc2ccccc12)c1cccs1	-3.58*
COc1ccccc1Cn1c(SCC(=O)c2ccccc2)nc2cc(C(=O)N3CCC4(CC3)OCCO4)ccc2c1=O	-2.12
CC(C)c1ccc(C2=CC(=O)C=CC2=O)cc1	5.72
Fc1ccc(-c2csc(Nc3cccnc3)n2)cc1	0.38
COc1ccc(-c2c(C(F)(F)F)oc3c(CN4CC(C)OC(C)C4)c(O)ccc3c2=O)cc1OC (centres undefined)	0.17
NC(CC(=O)O)c1ccccc1[N+](=O)[O-] (centres undefined)	-0.335
CCCN1C(=O)/C(=C/c2ccc(F)cc2)SC1=S	-0.45
COc1cc(/C=C2\C(=O)NC(=S)N(c3ccccc3C)C2=O)cc([N+](=O)[O-])c1O	-5.96*
O=C(O)CC/C(=N\Nc1ccc([N+](=O)[O-])cc1)c1ccccc1	-3.59*
N=C1S/C(=C\c2ccco2)C(=O)N1c1ccc(Oc2ccccc2)cc1	-0.19
Cc1nc(N2CCN(c3ccccc3F)CC2)c2c3c(sc2n1)CCC3	-0.525
O=C1NC(=O)C(=Cc2ccc(OCc3ccc(C(=O)O)cc3)c(Br)c2)C(=O)N1	-0.22
Cc1c(C(=O)NCC2CCCO2)sc2ncnc(N3CCN(c4ccccc4)CC3)c12 (centres undefined)	-0.335
Cn1cccc1/C=C1\CS/C(=C\c2cccn2C)C1=O	-0.27
